Bioassay records: PubChem BioAssay, National Center for Advancing Translational Sciences (NCATS)
FBPA coupling cs – inhibits coupling enzyme system, counter-screen for aldolase hits | coupling enzyme system counterscreen, AmpLite Red fluorescence | activity change, negative = inhibition, % at 58.2 µM, hits read low | actives 0.67% (n = 290,000); in the data active = activity change below about -30%
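Compounds tested against the coupling enzymes alone at 57.5 uM final; readout was AmpLite Red fluorescence (525/598 nm) after 20 min at RT.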
Sfp inh – inhibitors of Bacillus subtilis Sfp phosphopantetheinyl transferase | Q9F4F7 | Biochemical Sfp PPTase activity, qHTS | Potency, µM, for inactives: largest response in the series, negative = inhibition, hits mostly inhibitors | actives 3.5% (n = 310,000);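 also: the enzyme is Sfp with the accession as filed and its product quenches rhodamine fluorescence; potency is read from the fitted curve at half-maximal effect; 0% = enzyme reaction without inhibitor and -100% = no enzyme wells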
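Reaction rates are the 30-min fluorescence difference (ex 525, em 598 nm) in wells containing 15 nM Sfp, 5 uM rhodamine-CoA and 12.5 uM BHQ-2-YbbR at pH 7.6 with 10 mM MgCl2.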
Giardia kill – kills Giardia lamblia; activity change, % at 7.66 µM, hits read low; Giardia lamblia trophozoite viability; actives 0.15% (n = 340,000); AID 540267; in the data active = activity change below about -80%; inconclusive = between about -30% and that limit;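 also: parasites exposed to compound for two days anaerobically before the ATP read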
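Viability, read as ATP luminescence: trophozoites at 100 cells/well, compound added, 48 hrs anaerobic at 37 deg C, then 15-30 min room-temperature development before reading.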
ELG1 DNA repair – blocks ELG1-dependent DNA repair in HEK293T cells | actives 2.3% (n = 330,000) | HEK293T ELG1-luciferase reporter, luminescence, 16 h; DNA damage induced by 5-fluorouridine | Potency, µM (doses to about 46.1 µM), without a hit: at the highest dose activity change, negative = inhibition, actives largely listed as inhibitors | AID 504467; also: potency is read from the fitted curve at half-maximal effect; nearly all actives have a fitted effect of over 55% in size
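Reporter activity after DNA damage by 5-fluorouridine is monitored. Compound-treated cells incubate 16 hr at 37 °C, then ONE-Glo is added for 30 min before luminescence reading.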
Numbers without * were called inactive. Hits are enriched below; roughly 5.5% of the tested compounds scored in any of these assays. Unless noted, calls follow the shape of the dose curve; as a rule, active = well fitted curve in the direction sought with a large enough effect; inconclusive = small, poorly fitted or top-dose-only effect, or another doubt; inactive = no such curve, though single readings can be large; an effect the other way counts as inactive or inconclusive. Unless noted, % is scaled to controls: 0 for no effect and ±100 for the full control effect.

`Cn1cnnc1Sc1c([N+](=O)[O-])ncn1C` gave FBPA coupling cs -3 and Sfp inh 11%.
`C=CC[C@H](CC(=O)NCCO)C(=O)NCCOC(=O)[C@@H](CC=C)CC(=O)OC(C)(C)C` gave Giardia kill 4 and ELG1 DNA repair 20%.
Screening N#CCCC(CCC#N)(CCC#N)c1cc[n+](CCc2ccccn2)cc1 returned Giardia kill -16 and ELG1 DNA repair 1%.
For COc1ccc(-c2csc(Nc3ccccc3)[n+]2CC(O)c2ccc([N+](=O)[O-])cc2)cc1 (stereo not given) the results were FBPA coupling cs -3, Sfp inh -7%, Giardia kill -9 and ELG1 DNA repair 21µM*.
`CC1CN(S(=O)(=O)c2cccc(C(=O)NCCC3=CCCCC3)c2)CC(C)O1` (stereo not given) gave Giardia kill -14 and ELG1 DNA repair -8%.
For COc1ccccc1N(C)S(=O)(=O)c1ccc(C(=O)Nc2nccs2)cc1 the results were Giardia kill -22 and ELG1 DNA repair inconclusive.
For O=C1/C(=C/c2ccc(O)c([N+](=O)[O-])c2)SC(=S)N1Cc1ccccc1 the results were FBPA coupling cs 7, Sfp inh 8%, Giardia kill inconclusive and ELG1 DNA repair 18µM*.
Screening O=C(c1ccc(S(=O)(=O)N2CCCC2)cc1)N1CCC(CN2C(=O)c3cccc4cccc(c34)C2=O)CC1 returned FBPA coupling cs -1, Sfp inh 6%, Giardia kill -5 and ELG1 DNA repair 10µM*.
Screening CCOC(=O)N1CCN(C(=O)c2ccc3c(c2)NC(=O)/C(=C\c2cccc(C)c2)S3)CC1 returned FBPA coupling cs 0, Sfp inh -14%, Giardia kill inconclusive and ELG1 DNA repair -2%.
COc1cccc(-c2cc(C(F)(F)F)nc(-n3cc(Cl)cn3)n2)c1 was read as FBPA coupling cs -8, Sfp inh inconclusive, Giardia kill 3 and ELG1 DNA repair inconclusive.
For COc1ccc(-c2cc(C(=O)Nc3ccccc3O)c3ccccc3n2)cc1OC the results were FBPA coupling cs 0, Sfp inh 6%, Giardia kill 32 and ELG1 DNA repair 23µM*.
For COCCNc1ncnc2ccc(-c3ccccc3C(F)(F)F)cc12 the results were FBPA coupling cs 1 and Sfp inh 56µM*.
`CCOc1ccccc1Nc1ccc(C(=O)O)cc1NC(C)=O` gave FBPA coupling cs 4, Sfp inh 56µM*, Giardia kill -12 and ELG1 DNA repair -13%.
Screening COC(=O)c1nnc(N[C@@H](Cc2c[nH]c3ccccc23)C(=O)OC)nc1C(=O)OC returned FBPA coupling cs 1 and Sfp inh -6%.
Cc1cc(F)ccc1NC(=O)CS(=O)(=O)c1cccc2nsnc12 was read as Giardia kill 0.
For O=C(NCc1ccccc1C(F)(F)F)C12CN(Cc3ccccc3)CC1C(c1ccc([N+](=O)[O-])cc1)=NO2 (stereo not given) the results were FBPA coupling cs 0, Sfp inh 2.2µM*, Giardia kill -11 and ELG1 DNA repair -14%.
O=C(NCC(c1ccco1)N1CCN(c2ccccc2)CC1)C(=O)NC1CCCC1 (stereo not given) was read as Giardia kill -4 and ELG1 DNA repair -8%.
For O=C(Nc1ccc(Oc2cccc(C(F)(F)F)c2)nc1)c1ccco1 the results were FBPA coupling cs 1, Sfp inh -3%, Giardia kill 1 and ELG1 DNA repair 10µM*.
For COc1ccc(-c2nn(-c3ccccc3)cc2/C=N/O)cc1OC the results were FBPA coupling cs 0, Sfp inh 13%, Giardia kill -15 and ELG1 DNA repair -14%.
For COc1ccc(CCNS(=O)(=O)c2ccc3oc(C(=O)O)c(C)c3c2)cc1OC the results were FBPA coupling cs 8, Sfp inh 8%, Giardia kill -7 and ELG1 DNA repair 6%.
Screening O=C(NCC1CCCO1)c1ccc(S(=O)(=O)N2CCC(c3nc4ccc(Cl)cc4[nH]3)CC2)cc1 (stereo not given) returned FBPA coupling cs 2, Sfp inh 7%, Giardia kill 6 and ELG1 DNA repair 13µM*.
O=C(N/N=C/c1ccoc1)c1ccc(Cl)cc1 was read as Sfp inh 50µM*, Giardia kill 11 and ELG1 DNA repair 7%.
Screening CCOC(=O)CNS(=O)(=O)c1ccc(F)cc1Br returned FBPA coupling cs 3, Sfp inh -9% and Giardia kill 4.
For CC[n+]1c(/C=C/C=C/N(C(C)=O)c2ccccc2)sc2ccccc21 the results were FBPA coupling cs -6, Sfp inh 50µM*, Giardia kill -6 and ELG1 DNA repair -13%.
COC(=O)NC(c1ccc(Cl)cc1)C(C(C)=O)C(=O)OC (stereo not given) was read as FBPA coupling cs 2 and Sfp inh 11%.
For Cc1c(C(=O)Nc2nc3ccccc3[nH]2)oc2ccc(Br)cc12 the results were FBPA coupling cs -2, Sfp inh 14µM*, Giardia kill -24 and ELG1 DNA repair inconclusive.
`COc1ccccc1S(=O)(=O)Cc1ccc(C(=O)N2CCN(c3ccccc3)CC2)o1` gave FBPA coupling cs 3, Sfp inh 11%, Giardia kill -13 and ELG1 DNA repair 21µM*.
Screening CO[C@@H]1C=CO[C@]2(C)Oc3c(C)c(O)c4c(O)c(c(C=NN5CCN(C)CC5)c(O)c4c3C2=O)NC(=O)C(C)=CC=C[C@H](C)[C@H](O)[C@H](C)[C@H](O)[C@H](C)[C@H](OC(C)=O)[C@H]1C returned FBPA coupling cs -5 and Sfp inh 12%.
For CSc1nsc(SC)c1C(=O)Nc1ccc(C(C)(C)C)cc1 the results were FBPA coupling cs -11, Sfp inh 3%, Giardia kill -8 and ELG1 DNA repair 18µM*.
Screening COCCN=C1Sc2nc3cc(C)c(C)cc3cc2CN1Cc1cccs1 returned FBPA coupling cs 0, Sfp inh inconclusive, Giardia kill -6 and ELG1 DNA repair inconclusive.
Screening CCC1=C2CC[C@H]3C(=O)N(CC)C(=O)[C@H]3[C@H]2[C@@]2(Cc3ccccc3)C(=NCC3CC3)OC(=O)N2C1=O returned FBPA coupling cs -1 and Sfp inh 27%.
Screening O=C(Nc1ccc(S(=O)(=O)N2CCCCC2)cc1)c1ccccc1F returned FBPA coupling cs -2, Sfp inh 18%, Giardia kill 13 and ELG1 DNA repair 0%.
